# From PubChem BioAssay (EPA / NIEHS)
# Records with an inconclusive call do not appear. The source made the active and inactive calls. The calls were made as follows: active = hit-call score of the fitted dose curve at least 0.9, where 1 is the maximum; inconclusive = response in the unintended direction; inactive = score below 0.9.
# Experiments:
# [1] = TAMU_PeakParms_SingleDonor1434_Asystole: Texas A&M University (TAMU) 1.5-hr Human Induced Pluripotent Stem Cell (iPSC)-derived Cardiomyocytes Calcium (Ca+2) Flux Assay for Cardiotoxicity: Asystole (quiescence of beating) (AID 2284328)
# In short: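 Average Ca2+-flux peak frequency (beats/s) was recorded in single-donor iPSC-derived cardiomyocytes after 90 min exposure (0.2–100 uM final, 0.5% DMSO). Asystole POD set as EC95 against DMSO, no preprocessing.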
# [2] = IUF_NPC1_cytotoxicity_72hr: Cytotoxicity Assessment at 72 hours in the Leibniz Research Institute for Environmental Medicine (IUF) Neural Progenitor Cell Proliferation Assay (NPC1) (AID 2284332);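 also: rising LDH signal means more cytotoxicity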
# In short: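 Readout is fluorescence from LDH-dependent resazurin conversion, sampled from culture medium after compound contact lasting 72 h. Each well holds one 0.25-0.35 mm human progenitor sphere kept at 37C, 5% CO2 with EGF and FGF.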
# [3] = CCTE_Mundy_HCI_iCellGluta_NOG_NeuronCount: CCTE's Neurite Outgrowth Assay in iCellGluta cells for Neuron Count, Mundy Lab (AID 2284340);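 also: cells fixed about 48 h after compound addition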
# In short: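 Neuron count read by automated high-content imaging of Hoechst 33342 and betaIII-tubulin/Alexa Fluor-488 labelling in human iPSC glutamatergic neurons. Activity fitted relative to DMSO.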
smiles,measurement,setting,value
O=C(O)CCCC[C@@H]1SC[C@@H]2NC(=O)N[C@@H]21,outcome,[1],inactive
Nc1ncn([C@@H]2O[C@H](CO)[C@@H](O)[C@H]2O)c(=O)n1,outcome,[2],inactive
same,outcome,[3],inactive
CC1(C)S[C@@H]2[C@H](NC(=O)COc3ccccc3)C(=O)N2[C@H]1C(=O)O,outcome,[2],inactive
N[C@H]1C(O)O[C@H](CO)[C@H](O)[C@@H]1O (stereo not given in full),outcome,[3],inactive
